Assay results from the antibiotic and cytotoxicity screens of Wong et al. (2023).
In all, about 39,000 compounds went through this assay and about 1,500 (3.8%) were called active. The sample holds actives, similar compounds and a random draw of the others, so the mix is not that of the screen.

Test system: HSkMC (human skeletal muscle cells)
Assay: cytotoxicity call (relative viability < 0.9)
Conditions: 10 µM

SMILES	cytotoxicity call
COc1ccc([Si](C)(C)[C@@H]2[C@@H](CC(=O)N3Cc4ccccc4C[C@H]3CO)O[C@]3(C(=O)N(C)c4c(Br)cc(C)cc43)[C@H]2C)cc1	active
C[C@H](CO)N1C[C@H](C)[C@H](CN(C)S(=O)(=O)c2cccs2)Oc2ccc(NS(=O)(=O)c3cn(C)cn3)cc2C1=O	inactive
CC(C)(C)NCCCCOc1ccc(Cl)cc1C(C)(C)C	inactive
C[C@@H]1CN([C@@H](C)CO)C(=O)c2cc(NS(=O)(=O)c3cccs3)ccc2O[C@@H](C)CCCCO[C@@H]1CN(C)Cc1ccccc1	inactive
O=C(O[C@@H]1O[C@@H]2COC(=O)c3cc(O)c(O)c(O)c3-c3c(cc(O)c(O)c3O)C(=O)O[C@H]2[C@H](OC(=O)c2cc(O)c(O)c(O)c2)[C@H]1OC(=O)c1cc(O)c(O)c(O)c1)c1cc(O)c(O)c(O)c1	active
C[C@@H]1CN([C@@H](C)CO)C(=O)c2cc(C#Cc3ccncc3)cnc2O[C@H]1CN(C)C(=O)c1ccccc1F	inactive
C[C@@H]1CN([C@@H](C)CO)C(=O)Cc2cc(NC(=O)Nc3ccc(C(F)(F)F)cc3)ccc2O[C@@H]1CN(C)S(C)(=O)=O	inactive
Cl.N=C(N)NC(=N)N1CCOCC1	inactive
C[C@@H]1CCCCO[C@@H](CN(C)C(=O)C2CCCCC2)[C@@H](C)CN([C@@H](C)CO)C(=O)c2cc(NC(=O)C3CCCCC3)ccc2O1	inactive
C[C@@H]1CN([C@@H](C)CO)C(=O)c2cccc(NC(=O)c3nc4ccccc4s3)c2O[C@H]1CN(C)S(=O)(=O)c1cn(C)cn1	inactive
C[C@@H]1CN([C@@H](C)CO)C(=O)Cc2cc(NC(=O)Nc3ccccc3)ccc2O[C@H]1CN(C)Cc1ccc(-c2ccccc2)cc1	inactive
C[C@@H]1CN([C@@H](C)CO)C(=O)c2cccc(NC(=O)Nc3ccc(C(F)(F)F)cc3)c2O[C@@H]1CN(C)Cc1ccc(C(F)(F)F)cc1	active
C[C@H]1CN([C@@H](C)CO)C(=O)Cc2cc(NS(C)(=O)=O)ccc2O[C@H]1CN(C)S(C)(=O)=O	inactive
C[C@@H]1CCCCO[C@@H](CN(C)CC2CCCCC2)[C@@H](C)CN([C@@H](C)CO)C(=O)c2cc(NC(=O)Nc3ccc(F)cc3)ccc2O1	inactive
COCC#Cc1ccc2c(c1)O[C@@H](CN(C)C(=O)C1CCOCC1)[C@H](C)CN([C@@H](C)CO)S2(=O)=O	inactive
COc1ccc(C#Cc2cccc(-c3nc(C(=O)N4CCN(Cc5ccccc5)CC4)cc4c3[C@H](CCO)N(S(=O)C(C)(C)C)C4)c2)cc1OC (stereo not given in full)	inactive
C[C@H]1CN([C@@H](C)CO)C(=O)c2cc(NC(=O)Nc3ccc(C(F)(F)F)cc3)ccc2O[C@H]1CN(C)Cc1ccc(Oc2ccccc2)cc1	active
CCS(=O)(=O)Nc1ccc2c(c1)C(=O)N(C)[C@@H]1CC[C@@H](CC(=O)N[C@H]3CCN(Cc4ccccc4)C3)O[C@H]1CO2	inactive
C[C@@H]1CN([C@@H](C)CO)C(=O)Cc2cc(NC(=O)CCN3CCOCC3)ccc2O[C@H]1CN(C)S(=O)(=O)c1cccs1	inactive
C[C@@H]1CCCCO[C@@H](CN(C)C(=O)Nc2ccccc2)[C@@H](C)CN([C@H](C)CO)C(=O)c2cc(NS(=O)(=O)c3ccccc3)ccc2O1	inactive
C[C@H]1CN([C@@H](C)CO)C(=O)Cc2cc(NS(=O)(=O)c3ccccc3)ccc2O[C@H]1CN(C)Cc1ccc(Cl)c(Cl)c1	inactive
CC(=CCC1=C(C)C(=O)c2ccccc2C1=O)CCCC(C)CCCC(C)CCCC(C)C (stereo not given)	inactive
C[C@@H]1CCCCO[C@@H](CN(C)C(=O)Nc2ccc(F)cc2)[C@@H](C)CN([C@@H](C)CO)C(=O)c2cc(NC(=O)Cc3ccccc3)ccc2O1	inactive
O=C(O)CN1C(=O)c2cccc3cccc(c23)C1=O	inactive

SMILES	cytotoxicity call
C[C@H]1CN([C@@H](C)CO)C(=O)c2cccc(NC(=O)Nc3ccc4c(c3)OCO4)c2O[C@@H]1CN(C)Cc1ccc(Cl)c(Cl)c1	inactive
C[C@@H]1CN([C@H](C)CO)C(=O)c2cc(NC(=O)Nc3ccc(C(F)(F)F)cc3)ccc2O[C@@H](C)CCCCO[C@@H]1CN(C)S(=O)(=O)c1cccs1	inactive
C[C@@H]1CCCCO[C@@H](CN(C)Cc2ccc3c(c2)OCO3)[C@H](C)CN([C@@H](C)CO)C(=O)c2cc(NC(=O)Nc3ccc(C(F)(F)F)cc3)ccc2O1	active
CC1(C)[C@H](C(N)=O)CC[C@@]1(C)C(=O)O	inactive
Cc1noc(C)c1NC(=O)Nc1ccc2c(c1)C(=O)N([C@H](C)CO)C[C@@H](C)[C@@H](CN(C)Cc1ccc(Oc3ccccc3)cc1)O2	inactive
C[C@@H]1CCCCO[C@@H](CN(C)S(=O)(=O)c2ccccc2)[C@H](C)CN([C@H](C)CO)C(=O)c2cc(NC(=O)NC3CCCCC3)ccc2O1	inactive
CO[C@H]1O[C@H](CO)[C@@H](OC(=O)Nc2ccccc2-c2ccccc2)[C@H](OC(=O)Nc2ccc3c(c2)OCO3)[C@H]1OC(=O)Nc1ccc2c(c1)OCO2	inactive
C[C@H](CO)N1C[C@H](C)[C@@H](CN(C)C(=O)Nc2ccc3c(c2)OCO3)Oc2c(NC(=O)C3CC3)cccc2C1=O	inactive
COc1ccc2c3c([nH]c2c1)[C@H](CO)N(C[C@]13CN(C)C1)C(=O)CN1CCOCC1	inactive
O=C(N[C@H]1CC=CC[C@H](CC(=O)N(CCO)Cc2ccccc2)C(=O)NCC(c2ccccc2)OC1=O)OCC1c2ccccc2-c2ccccc21 (stereo not given in full)	inactive
C[C@@H]1CN([C@@H](C)CO)C(=O)c2c(c3ccccc3n2C)-c2ccccc2CO[C@H]1CN(C)Cc1ccccc1C(F)(F)F	active
C[C@H](N)C(=O)N1CCc2ccccc2C1	inactive
O=C1CN(S(=O)(=O)Cc2ccccc2)C[C@H]2[C@H](c3ccc(C#Cc4ccc(F)cc4)cc3)[C@H](CO)N12	active
C[C@@H]1CCCCO[C@@H](CN(C)Cc2ccc(Cl)c(Cl)c2)[C@@H](C)CN([C@@H](C)CO)C(=O)c2cc(NS(=O)(=O)c3cn(C)cn3)ccc2O1	inactive
COc1ccc(S(=O)(=O)N2C[C@@H](O)COC[C@@H]3O[C@H](CC(=O)NCCCN4CCOCC4)CC[C@H]32)cc1	inactive
Cc1cccnc1[C@@H](NC(=O)C1CCN(CCOc2ccc(Cl)cc2Cl)CC1)c1ccc(F)cc1	inactive
COc1ccc2c3c([nH]c2c1)[C@@H](CO)N(C[C@]13CN(Cc2cc(on2)-c2ccccc2)C1)C(=O)Nc1ccc(cc1)F	inactive
Cc1ccc(S(=O)(=O)Nc2ccc3c(c2)C(=O)N([C@@H](C)CO)C[C@@H](C)[C@@H](CN(C)Cc2ccc(Oc4ccccc4)cc2)O3)cc1	active
CC(=O)OC1CCC2(C)C(CC(OC(C)=O)C3(C)C2CCC2(C)C(c4ccoc4)OC(=O)C4OC423)C1(C)C (stereo not drawn) [3beta-ACETOXYDEOXODIHYDROGEDUNIN ]	inactive
C[C@@H]1CN([C@H](C)CO)C(=O)c2cc(C#Cc3ccccc3F)cnc2O[C@@H]1CN(C)C(=O)c1ccc2c(c1)OCO2	inactive
C[C@@H]1CN([C@@H](C)CO)C(=O)c2cccc(NC(=O)Nc3ccc4c(c3)OCO4)c2O[C@@H]1CN(C)Cc1ccc(-c2ccccc2)cc1	active
C[C@H]1CN([C@@H](C)CO)C(=O)c2cc(NC(=O)Nc3ccc(C(F)(F)F)cc3)ccc2O[C@@H]1CN(C)Cc1ccc(C(=O)Nc2ccccc2N)cc1	inactive
CC(C)NC(=O)Nc1ccc2c(c1)CC(=O)N([C@@H](C)CO)C[C@H](C)[C@H](CN(C)Cc1ccc(-c3ccccc3)cc1)O2	inactive
Cc1ccc(S(=O)(=O)N[C@H]2CC[C@@H](CC(=O)N3CCC(Cc4ccccc4)CC3)O[C@H]2CO)cc1	inactive

SMILES	cytotoxicity call
C[C@@H]1CN([C@@H](C)CO)C(=O)c2cc(NS(C)(=O)=O)ccc2O[C@@H]1CN(C)S(=O)(=O)c1ccc(Cl)cc1	inactive
CC(=O)[C@]1(O)Cc2c(O)c3c(c(O)c2[C@@H](O[C@@H]2C[C@@H](N)[C@H](O)[C@@H](C)O2)C1)C(=O)c1c(O)cccc1C3=O	active
COc1ccc(CN(CCN(C)C)c2ncccn2)cc1.Cl	inactive
COC1=C(OC)C(=O)C(C/C=C(\C)CC/C=C(\C)CC/C=C(\C)CC/C=C(/C)CC/C=C(\C)CC/C=C(\C)CC/C=C(\C)CC/C=C(\C)CC/C=C(\C)CCC=C(C)C)=C(C)C1=O	inactive
Cn1cc(N2C[C@]3(COCCN(C(=O)C4CC4)C3)OCC2=O)cn1	inactive
COC(=O)C(CCCN1C(=O)c2ccccc2C1=O)(NC(C)=O)c1nn[nH]n1 (stereo not given)	inactive
C[C@H]1CCCCO[C@H](CN(C)Cc2ccc(Cl)c(Cl)c2)[C@@H](C)CN([C@@H](C)CO)C(=O)c2cc(NC(=O)NC3CCCCC3)ccc2O1	active
CN1C(=O)c2cc(NC(=O)c3ccc(C(F)(F)F)cc3)ccc2OC[C@@H]2O[C@H](CC(=O)NC3Cc4ccccc4C3)CC[C@@H]21	inactive
COc1ccccc1CNC(=O)C[C@H]1CC[C@@H]2[C@H](COC[C@H](O)CN2C(=O)Nc2ccc(F)cc2)O1	inactive
Cc1ccc(S[C@]2(C(=O)NCCN3CCOCC3)CC(=O)N(Cc3ccccc3Cl)[C@@H]2c2ccc(CO)cc2I)cc1	inactive
C[C@@H]1CN([C@@H](C)CO)C(=O)Cc2cc(NC(=O)Nc3ccc(C(F)(F)F)cc3)ccc2O[C@@H]1CN(C)Cc1ccc(C(=O)O)cc1	inactive
C[C@@H]1CN([C@@H](C)CO)C(=O)c2cc(NC(=O)CCC(F)(F)F)ccc2O[C@@H](C)CCCCO[C@@H]1CN(C)C(=O)C1CCCCC1	inactive
CCCC#Cc1cnc2c(c1)C(=O)N([C@H](C)CO)C[C@H](C)[C@H](CN(C)S(=O)(=O)c1cn(C)cn1)O2	inactive
C[C@@H]1CN([C@H](C)CO)C(=O)CCCn2nncc2CO[C@@H]1CN(C)S(=O)(=O)c1ccc(Oc2ccccc2)cc1	inactive
COc1ccc(S(=O)(=O)N(C)C[C@H]2Oc3ccc(NS(=O)(=O)c4cn(C)cn4)cc3CC(=O)N([C@@H](C)CO)C[C@@H]2C)cc1	inactive
C[C@H]1CN([C@@H](C)CO)S(=O)(=O)c2ccc(-c3ccc(C(=O)N(C)C)cc3)cc2O[C@@H]1CN(C)C(=O)C1CC1	inactive
COc1ccc(COCC23Oc4ccccc4[C@H]([C@H]2CO)n2c(c4ccccc4c(-c4ccccc4)c2=O)N3C)cc1	inactive
COCCNCc1ccc(-c2cc3nccc(Oc4ccc(NC(=S)NC(=O)Cc5ccc(F)cc5)cc4F)c3s2)nc1	active
C[C@@H]1CN([C@@H](C)CO)C(=O)Cc2cc(NC(=O)NC3CCCCC3)ccc2O[C@@H]1CN(C)Cc1ccc(Cl)c(Cl)c1	inactive
Cn1c(C(=O)N[C@H](CO)Cc2c[nH]c3ccccc23)cc(=O)n(C)c1=O	inactive
C[C@@H]1CN([C@H](C)CO)C(=O)c2cc(NC(=O)CCCCCC(=O)Nc3ccccc3N)ccc2O[C@H]1CN(C)Cc1ccc(-c2ccccc2)cc1	active
COc1ccc(S(=O)(=O)Nc2ccc3c(c2)C(=O)N([C@H](C)CO)C[C@@H](C)[C@@H](CN(C)Cc2ccc(C(F)(F)F)cc2)OCCCC[C@H](C)O3)cc1	inactive
